A short description of test [1]: StAR promoter reporter inhibitors, counter-screen for LRH-1 inverse agonist project, cell-based, luminescence, high throughput (AID 651611; in the data active = inhibition above about 28%). The note with it: StAR promoter luciferase reporter counterscreen, at 3.6 µM, hits give high values. For orientation: A counterscreen serves to expose hits that act by an unwanted route or on another target.
Test [2] deals with Nuclear receptor subfamily 5 group A member 2 (Homo sapiens) (UniProt O00482). As to the kind of experiment: NR5A2 activity suppression in reporter cells – cell-based, luminescence, confirmation (AID 651613; in the data active = inhibition above about 42%;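 also: HEK293T cells co-transfected with LRH-1 and StAR promoter luciferase reporter; 0% = vehicle wells and 100% = parental cells lacking receptor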). Conditions: cell-based LRH-1 luciferase reporter, inverse agonism; at 3.6 µM; hits give high values.
The target in test [3] is Steroidogenic factor 1 (Homo sapiens) (UniProt Q13285). The test is described as follows: inverse agonism at SF1 nuclear receptor – cell-based, luminescence, high throughput, counter-screen for LRH-1 inverse agonist project (AID 651614; in the data active = inhibition above about 44%;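 also: cells cotransfected with StAR promoter reporter and SF1 expression vector; 0% = vehicle on cells with receptor and 100% = vehicle on cells lacking receptor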). The note with it: cell-based SF1 luciferase reporter, at 3.6 µM, hits give high values.
A short description of test [4]: compounds suppressing VP16-driven luciferase signal – cell-based, luminescence, high throughput, counter-screen for LRH-1 inverse agonist project (AID 651615). The note with it: Gal4-VP16 luciferase reporter cells, at 3.6 µM, hits give high values.

SMILES strings stand for the structures. A number with no mark means an inactive call. The source made the active and inactive calls. Rule as the data show it, unless noted: active = inhibition above about 33%; inactive = the rest.

Chain of Nuclear receptor subfamily 5 group A member 2 (Homo sapiens) (O00482 whole entry, looked up): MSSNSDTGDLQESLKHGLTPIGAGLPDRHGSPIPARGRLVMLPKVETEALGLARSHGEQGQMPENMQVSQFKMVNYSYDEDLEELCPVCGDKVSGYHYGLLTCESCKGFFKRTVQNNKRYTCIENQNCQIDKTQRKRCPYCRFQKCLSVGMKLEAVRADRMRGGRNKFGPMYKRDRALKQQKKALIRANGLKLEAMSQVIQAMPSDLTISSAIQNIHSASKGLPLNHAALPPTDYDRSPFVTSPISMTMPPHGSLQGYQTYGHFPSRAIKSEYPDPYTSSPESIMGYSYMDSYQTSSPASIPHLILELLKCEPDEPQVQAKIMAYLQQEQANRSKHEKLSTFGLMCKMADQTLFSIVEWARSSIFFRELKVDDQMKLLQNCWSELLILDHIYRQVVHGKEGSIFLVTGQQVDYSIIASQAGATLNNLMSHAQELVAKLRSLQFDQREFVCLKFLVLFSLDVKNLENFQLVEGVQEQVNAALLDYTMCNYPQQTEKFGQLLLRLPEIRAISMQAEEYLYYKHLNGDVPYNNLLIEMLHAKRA
Chain of Steroidogenic factor 1 (Homo sapiens) (Q13285 whole entry, looked up, the tested form may be a part): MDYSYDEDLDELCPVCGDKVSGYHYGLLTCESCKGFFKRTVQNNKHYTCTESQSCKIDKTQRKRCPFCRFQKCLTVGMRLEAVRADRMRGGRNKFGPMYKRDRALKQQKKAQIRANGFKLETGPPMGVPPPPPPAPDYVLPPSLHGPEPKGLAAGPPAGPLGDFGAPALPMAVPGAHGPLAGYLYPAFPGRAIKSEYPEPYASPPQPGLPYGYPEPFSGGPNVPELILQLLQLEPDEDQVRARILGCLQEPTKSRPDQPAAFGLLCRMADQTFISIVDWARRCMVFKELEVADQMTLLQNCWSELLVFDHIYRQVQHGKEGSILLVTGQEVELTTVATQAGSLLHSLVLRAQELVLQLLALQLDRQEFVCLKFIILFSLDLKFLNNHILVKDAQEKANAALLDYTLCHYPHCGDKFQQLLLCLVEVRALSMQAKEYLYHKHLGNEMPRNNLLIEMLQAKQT

For `O=C(c1ccco1)N1CCN(C(=O)c2ccc(COc3ccc(Cl)cc3Cl)o2)CC1`, the inhibition (commonly the relative decrease from the control value, in per cent) in test [1] was 5.02%; in test [2], 49% (active); in test [3], 46.2% (active); in test [4], -11.1%.
For `O=C(CC1C(=O)NCCN1C(=S)Nc1ccccc1)Nc1ccc2c(c1)OCCO2` (stereo not drawn) the same measures were 10.3%, 53.8% (active), 63.2% (active) and -25.2%.
For `CC1(C(=O)NCc2ccc3c(c2)OCO3)CCN1C(=O)Cc1ccc(Cl)cc1Cl` (stereo not drawn), in that order: 7.73%, 56.5% (active), 47% (active) and -2.52%.
For `CCCNC(=O)c1sc2c(c1C(=O)Nc1ccccn1)CCCC2`, in that order: -1.58%, 47.1% (active), 42.7% (active) and 14.3%.
In the case of `CC(=O)Nc1cccc(-c2cc(NC=O)c3ncc(-c4cccc(C(C)=O)c4)n3c2)c1`, the inhibition was 29.1% (active) in test [1], 57.6% (active) in test [2], 53.2% (active) in test [3] and -34.5% in test [4].
For `COc1ccc(CC(NC(C)=O)C(=O)NC2CCN(c3nnnn3-c3ccccc3)CC2)cc1` (stereo not drawn), in that order: 10.5%, 45.1% (active), 43.8% (active) and 2.12%.
For `O=C(NC(NNc1ccc([N+](=O)[O-])cc1)(C(F)(F)F)C(F)(F)F)c1ccccc1Cl`, in that order: 7.51%, 18.4%, 34.1% and 5.04%.
For `COc1ccc(OC)c(C2=NS(=O)(=O)N(C)C(C(=O)Nc3ccc(C(C)=O)cc3)=C2)c1`, in that order: 4.76%, 44.8% (active), 45% (active) and -9.42%.
`Cc1cc(OCC(=O)Nc2nccs2)c2c(C)cc(=O)oc2c1`: the inhibition in test [1] is 16.2%; in test [2], 66.6% (active); in test [3], 55.3% (active); in test [4] it was -19.8%.
Consider `Cc1cc2oc(=O)cc(C)c2cc1NC(=O)CCl`, for which the inhibition in test [1] is 32.9% (active); in test [2] it was 58.9% (active); in test [3], 57.7% (active); in test [4], -57.1%.
For `O=C(Nc1ccc(Cc2ccncc2)cc1)c1cccc([N+](=O)[O-])c1` the same measures were -10.2%, 52.4% (active), 51.9% (active) and 0.73%.
For `O=[N+]([O-])c1cnccc1Nc1ccc(F)cc1` the same measures were 13.2%, 66.8% (active), 55.2% (active) and 9.14%.
For `COCc1cc(C)nc(SCC(=O)Nc2cc3c(cc2C#N)OCO3)c1C#N`, the inhibition is -4.84% in test [1], 45.3% (active) in test [2], 47.2% (active) in test [3] and -12.4% in test [4].
For `Cc1onc(-c2cccc(Cl)c2Cl)c1C(=O)O/N=C(\N)c1ccc([N+](=O)[O-])o1` the same measures were 11.8%, 69.7% (active), 67.3% (active) and -4.83%.
For `c1ccc2c(c1)CC1(CCCC1)n1nnnc1-2`, in that order: 5.24%, 52.2% (active), 42.5% and -5.69%.
For `O=C(c1cc(COc2cccc3cnccc23)on1)N1CCCC(CCCO)C1` (stereo not drawn), in that order: 35.4% (active), 66.4% (active), 70.5% (active) and 63.5% (active).
Turning to `Cc1ccccc1Nc1nc(-c2cccnc2)nc2ccccc12`, the inhibition in test [1] was 2.04%; in test [2] it was 41.5% (active); in test [3] it was 33.2%; in test [4], -10.5%.

For the origin of these results see PubChem BioAssay.
